In the supplement of paper PMC10338343:
± gives the standard deviation.

Test system: EfPiwi piRISC loaded with L1MC piRNA (26 nt)
Test: pre-steady-state target cleavage rate (min^-1); auxiliary factor: 500 nM Ephydatia muelleri Gtsf1; guide: L1MC piRNA 5'p-UAACUAAAUACUAUGCAAGCUGUAGG; MIWI and MILI are mouse PIWI proteins and EfPiwi is from a freshwater sponge; tags in brackets are library labels; higher = faster piRNA-guided slicing of the target
Method in brief: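 At 33 °C in HEPES–potassium acetate buffer, a transcribed, DNA-blocked target RNA library […] was exposed for 0–8 or 0–960 min to 1 nM active affinity-purified piRISC carrying a single synthetic guide, with or without 500 nM GTSF1 partner protein. Uncleaved targets were sequenced and normalised to depth and to weakly complementary targets. With three trials pooled and k3 capped at 0.0001 min^-1, a burst-and-steady-state fit produced the pre-steady-state cleavage rate.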

Sequence	pre-steady-state target cleavage rate
UCCUGGUACAGCUUGCAUAGAAUUAAGUUA	0.00454 ± 0.0027
UCCUGGAUGUCCUUGCAUAGUAUUUAGCUUA	0.0051 ± 0.0028
UCCUGCUACUAGCUUGCAUAGUAUUUAGUUA	0.00699 ± 0.0025
UCCUGGAAGAGCUUGCAAAGUAUUUAGUUA	0.018 ± 0.005
UCCUGGAUGUCGAUGCAAAGUAUUUUGUUA	< 0.0001
UCCUGGAACUGCUUGCAUAGUAUUUAGUAA	0.00308 ± 0.0023
UCCUCCUACAGGUAGCAUAGUAUUUAGUUA	0.0265 ± 0.006
UCCUGGAUGAGGUUGCAUAGUAUUUAGAAA	0.00315 ± 0.0029
UCCUGGAUGUCGAACGUCAGUAUUUAGUUA	< 0.0001
UCCUGCUACUGGUUGCAUAGUAUUUAGUUA	0.0113 ± 0.0035
UCCUGCUACAGCUUCCAUAGUAUAUAGUUA	0.00251 ± 0.0024
UCCUGCUACAGCUUGGAUAGUAUUUUCAAA	0.00307 ± 0.0018
UCCUGGAUGUCGAACCCUAGUAUUUAGUUA	< 0.0001
UCCUGGAUGAGCUUGCAUAGUUUUUAGAAA	0.00315 ± 0.0019
UCCUGGAUCAGCUAGCAUACUAUUUAGUUA	0.00342 ± 0.0018
UCCUGGUACAGCUUCCAUAGUAUUUAGAAA	0.00336 ± 0.0013
UCCUGGUACAGCCUGCAUAGUAUUUAGUUA	0.00984 ± 0.0036
UCCUGGAACAGGUUGCAUAGUAAUUAGUUA	0.0061 ± 0.0024
UCCUCCUAGAGCUUGCAUAGUAUUUAGUUA	0.0186 ± 0.0054
UCCUGGAUGUGCUUGCAUAGUAUUAAGUUA	0.00372 ± 0.0032

Sequence	pre-steady-state target cleavage rate
UCCUGGAUGUCGAACCAUAGAUAUUAGUUA	< 0.0001
UCCUGGAUGUCGAACCAUAGUCUUUAGUUA	< 0.0001
UCCUGGAUGUCGAACGUAUCAAUAUAGUUA	< 0.0001
UCCUGGAUGAGCUUGGAUAGUAUUUAGAAA	0.00463 ± 0.0034
UCCUCCUACAGCUUGCAUAGAAUUAAGUUA	0.00382 ± 0.0025
UCCUGGAUCAGGUUGCAUUGUAUUUAGUUA	0.00567 ± 0.0021
UCCUCCAACUGCUUGCAUAGUAUUUAGUUA	0.0183 ± 0.0064
UCCUGCUACAGCUUGGAUAGUAUUUAGAAA	0.00242 ± 0.0021
UCCUGGAUGUCGAACGUUACAAUUUAGUUA	< 0.0001
UCCUGGAUGUCGAACCAUAGUAUUUGUUA	< 0.0001
UCCUGGUACAGCUUCGAUAGUAUUUACAAA	0.00595 ± 0.0049
UCCUGGAUGUCGAACCAUUGUAUUUAGUAA	< 0.0001
UCCUCCUACAGCUUCCAUAGUAUAUAGUUA	0.00246 ± 0.0022
UCCUGGAUCAGCUUGCGAUAGUAUUUAGUUA	0.00281 ± 0.0027
UCCUGGUACAGGAUGCAUAGUAUUUAGAAA	0.00448 ± 0.004
UCCUGGAUGUCGAACGAUAGUCAUUUAGUUA	< 0.0001
UCCUGGAACAGCUUGCACUAGUAUUUAGUUA	0.00312 ± 0.0026
UCCUGGAUCAGCUUGCAUAGUUUUAAGUUA	0.00285 ± 0.0028
UCCUGGAUGAGCUGGCAUAGUAUUUAGUUA	0.0103 ± 0.0035
UCCUGGAACAGCUUGCAUAGUAUUUUAGUUA	0.0192 ± 0.0054
